Measured values reported in PubChem BioAssay AID602365 (National Center for Advancing Translational Sciences (NCATS), 2012).
Results filed as inconclusive are left out. A number with no mark means an inactive call. Activity calls are given as the source filed them. Calls follow the shape of the dose curve; as a rule, active = well fitted inhibition curve with a large enough effect; inconclusive = small, poorly fitted or top-dose-only effect; inactive = flat fitted curve, though single readings scatter.

molecular target: Luciferin 4-monooxygenase (Photinus pyralis) (UniProt P08659); experiment: FLuc inhibitory activity for the follow-up compounds in a biochemical assay with 1mM D-luciferin; conditions: purified FLuc, luminescence; series mostly up to 57.5 µM; activity change, negative = inhibition: at the top concentration
Sequence (P08659 whole entry, looked up): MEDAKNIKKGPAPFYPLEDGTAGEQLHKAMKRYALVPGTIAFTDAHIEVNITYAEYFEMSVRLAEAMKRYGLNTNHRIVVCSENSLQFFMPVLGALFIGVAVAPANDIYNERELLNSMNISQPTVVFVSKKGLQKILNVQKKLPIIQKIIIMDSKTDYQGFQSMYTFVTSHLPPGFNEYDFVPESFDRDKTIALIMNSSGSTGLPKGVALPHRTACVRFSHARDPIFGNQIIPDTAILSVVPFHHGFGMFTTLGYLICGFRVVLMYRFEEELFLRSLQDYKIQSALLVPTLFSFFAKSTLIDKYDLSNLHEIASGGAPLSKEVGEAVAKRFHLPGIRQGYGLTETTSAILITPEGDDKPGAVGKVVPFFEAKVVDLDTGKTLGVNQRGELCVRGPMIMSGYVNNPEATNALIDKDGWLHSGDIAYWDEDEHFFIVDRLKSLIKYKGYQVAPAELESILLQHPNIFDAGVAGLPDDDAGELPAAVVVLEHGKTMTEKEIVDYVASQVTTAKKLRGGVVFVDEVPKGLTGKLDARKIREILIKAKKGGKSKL
From the text: NCGC Assay Overview: Firefly (Photinus pyralis) luciferase is one of the most commonly used transcriptional reporters. It is considered one of the more dynamically responsive reporters - that is, responsive to changes in reporter transcription - as it requires no post-translational modifications and is enzymatically active directly after protein synthesis (Wood, 1998). With no endogenous expression in mammalian cells and without the requirement of external excitation, it offers very little background signal, thus generally providing excellent signal to background for most assays. Previous profiling work to determine the prevalence of compounds that affect FLuc enzymatic activity (PubChem AID 411) identified that ~3% of the MLSMR library (then at ~72K) inhibited FLuc. […] Of the compounds identified in this profile that inhibited FLuc, 151 compounds were selected for further analysis, in an effort to better understand their mode of inhibiting FLuc. The assay described here was to determine the activity of the compounds in a FLuc assay that contained a KM concentration of ATP and a high concentration (1mM) of D-luciferin.
NCGC Assay Protocol Summary: Reagents: 50mM Tris acetate, pH 7.5; 10mM Mg acetate; 1mM D-luciferin (Sigma #L9504); 10uM ATP; 0.01% Tween-20; 0.05% BSA; 10nM P. pyralis luciferase (Sigma #L9506) Control compounds used were two known firefly luciferase inhibitors (3-(5-(3-chlorophenyl)-1,2,4-oxadiazol-3-yl)benzoic acid and 5-(2-fluorophenyl)-3-phenyl-1,2,4-oxadiazole), and DMSO. Three microliters containing firefly luciferase substrates in buffer (final concentrations: 50mM Tris acetate, pH 7.5, 10mM Mg acetate, 0.01% Tween-20, 0.05% BSA, 1mM D-luciferin, 10uM ATP) are dispensed into each well of a Greiner white, solid-bottom 1536-well format plate using a flying reagent dispenser (FRD). These assay plates were then treated with 23nL of compound or DMSO using a Kalypsys pin tool, which allows for delivery of a 12-point intraplate titration of each compound to the assay plate (quantitative HTS), with a final compound concentrations ranging from approximately ~60uM to 0.3nM. One microliter of firefly luciferase in […] Tris-acetate buffer was then delivered by FRD to each well for a final enzyme concentration of 10nM. Luciferase activity was then measured using a ViewLux CCD imager (PerkinElmer), with an average exposure time of 2-30 seconds (2X binning, medium/high gain).

Which Potency does the source give for `O=C(Nc1ccc(-c2nc3ccccc3s2)cc1)C1=COCCO1` here?
Its Potency is 0.366 µM (active).

`COc1ccc2nc(NC(=O)c3cnccn3)sc2c1` was tested. Which Potency did it give?
The Potency was 6.51 µM (active).

With `O=C(O)c1cccc(NC(=O)c2cccc(S(=O)(=O)Nc3cccc(F)c3)c2)c1` as the molecule, how does the “activity change, negative = inhibition” value read?
Its value is -4.54%.

With `COc1ccc(C(=O)Nc2ccccc2-c2nc3ccccc3s2)c(OC)c1` as the molecule, how does the “activity change, negative = inhibition” value read?
The value was -4.07%.

For `CC(=O)Oc1ccc(C(=O)Nc2ccccc2C(=O)Nc2ccc(C(=O)O)cc2)cc1`, which Potency is on record?
Its Potency is 18.3 µM (active).

With `Cc1c(C)c2ccc(OCC(=O)Nc3ccccn3)c(C)c2oc1=O` as the molecule, how does the Potency read?
Its Potency is 0.0919 µM (active).

How did the Potency turn out when `COc1ccc2nc(NC(=O)c3ccco3)sc2c1` was run?
Its Potency is 3.26 µM (active).

With `Cc1c(NS(C)(=O)=O)cccc1-c1nc2ccccc2s1` as the molecule, how does the Potency read?
The Potency was 16.3 µM (active).

Which “activity change, negative = inhibition” value does the source give for `O=C(O)c1ccc(NC(=O)c2cccc(C(=O)Nc3ccc(C(=O)O)cc3)c2)cc1` here?
The value was -16.3%.

With `O=C(Nc1ccccc1C(=O)O)c1ccc(NC(=O)C2CC2)cc1` as the molecule, how does the Potency read?
Its Potency is 4.11 µM (active).

`COc1ccc2nc(NC(=O)CCc3nc(-c4ccccc4F)no3)sc2c1` was tested. Which “activity change, negative = inhibition” value did it give?
The value was -3.48%.

Which Potency does the source give for `O=C(Nc1ccccc1C(=O)O)c1cccc(NC(=O)c2ccccc2Cl)c1` here?
Its Potency is 36.6 µM (active).

For `O=C(Cc1ccccc1)Nc1ccccc1C(=O)Nc1ccc(C(=O)O)cc1`, which “activity change, negative = inhibition” value is on record?
The value was -0.0902%.

Which Potency does the source give for `COc1ccc2nc(NC(=O)Cc3cccs3)sc2c1` here?
Its Potency is 13 µM (active).

`CN=c1scc(-c2ccccc2F)n1/N=C/c1ccc[nH]1` was tested. Which Potency did it give?
The Potency was 0.0819 µM (active).

For `CCn1c(C)nc2cc(-c3nc4n(n3)Cc3ccccc3-4)ccc21`, which Potency is on record?
The Potency was 0.163 µM (active).

With `O=C(O)c1cccc(NC(=O)c2cccc(S(=O)(=O)N3CCc4ccccc43)c2)c1` as the molecule, how does the “activity change, negative = inhibition” value read?
Its value is -14.4%.

How did the Potency turn out when `COc1ccc(C(=O)Nc2ccccc2C(=O)N/N=C/c2ccc(O)c(OC)c2)cc1` was run?
The Potency was 0.0103 µM (active).

`Cc1ccc(C(=O)Nc2cccc(C(=O)O)c2)cc1S(=O)(=O)N1CCOCC1` was tested. Which Potency did it give?
The Potency was 16.3 µM (active).

`Nc1ccc(-c2nc3ccc(N)cc3s2)cc1` was tested. Which Potency did it give?
Its Potency is 1.83 µM (active).

Which Potency does the source give for `COc1ccc(-c2nc3ccccc3s2)cc1O` here?
The Potency was 0.651 µM (active).

`COc1ccc(-c2cccc(C(=O)Nc3cccc(C(=O)O)c3)c2)cc1` was tested. Which Potency did it give?
The Potency was 18.3 µM (active).

`O=C(Nc1ccccc1C(=O)O)c1cc(S(=O)(=O)Nc2cccc(F)c2)ccc1Cl` was tested. Which “activity change, negative = inhibition” value did it give?
The value was -13.3%.

For `CCOc1ccc2nc(NC(=O)Cc3cccs3)sc2c1`, which Potency is on record?
The Potency was 18.3 µM (active).

Which Potency does the source give for `Nc1ccc2nc(-c3ccc(O)cc3)sc2c1` here?
The Potency was 1.3 µM (active).

For `COc1ccc2nc(NC(=O)c3ccc(S(=O)(=O)N4CCCC(C)C4)cc3)sc2c1` (stereo not given), which “activity change, negative = inhibition” value is on record?
Its value is -1.24%.

How did the Potency turn out when `Oc1ccc(-c2nc3ccccc3s2)c(O)c1` was run?
The Potency was 16.3 µM (active).

With `COc1cc(C(=O)Nc2cc(C)c(O)c(-c3nc4ccccc4s3)c2)cc(OC)c1OC` as the molecule, how does the “activity change, negative = inhibition” value read?
The value was 7.61%.

With `CC(C)c1ccc(-c2nc3ccccc3s2)cc1` as the molecule, how does the Potency read?
Its Potency is 0.183 µM (active).

Which Potency does the source give for `c1ccc2sc(-c3ccc4c(c3)OCO4)nc2c1` here?
Its Potency is 1.3 µM (active).

Which Potency does the source give for `O=C(Cc1ccccc1)Nc1ccc(C(=O)Nc2ccccc2C(=O)O)cc1` here?
Its Potency is 20.6 µM (active).

Which Potency does the source give for `CCOc1ccc2nc(NC(=O)c3ccccn3)sc2c1` here?
Its Potency is 2.06 µM (active).

With `O=C(Nc1ccccc1C(=O)O)c1cccc(S(=O)(=O)Nc2ccc(Br)cc2)c1` as the molecule, how does the “activity change, negative = inhibition” value read?
Its value is -16.9%.

How did the “activity change, negative = inhibition” value turn out when `O=C(Nc1ccc(Cl)cc1-c1nc2ccccc2s1)c1ccco1` was run?
Its value is -9.53%.

Which Potency does the source give for `O=C(Nc1ccccc1C(=O)Nc1ccccc1C(=O)O)c1ccccc1` here?
The Potency was 20.6 µM (active).

How did the Potency turn out when `CCOc1ccc(C(=O)Nc2ccccc2C(=O)O)cc1` was run?
Its Potency is 3.66 µM (active).

With `O=C(Nc1cccc(-c2nc3ccccc3s2)c1)c1cc(-n2cnnc2)ccc1Cl` as the molecule, how does the Potency read?
The Potency was 8.19 µM (active).

For `Cc1c(NC(=O)c2cccs2)cccc1-c1nc2ccccc2s1`, which Potency is on record?
The Potency was 14.6 µM (active).

`Cc1ccc(C(=O)Nc2cccc(C(=O)O)c2)cc1S(=O)(=O)N1CCCCC1` was tested. Which Potency did it give?
Its Potency is 4.11 µM (active).

`O=C(Nc1ccccc1C(=O)O)c1cccc(NC(=O)c2ccco2)c1` was tested. Which Potency did it give?
Its Potency is 20.6 µM (active).
